Measurements taken from PubChem BioAssay AID1159580 (chemical genetic matrix, 2015).
In all, about 5,500 compounds went through this assay and about 2,000 (36%) were called active. About 18% were inconclusive and are not listed. Rule as the data show it: active = normalized growth mostly below about 0.91 (no sharp cut-off); inconclusive = no clear call, values can overlap the other calls; inactive = mostly above about 0.92. The list shows a part of the results.

Assay: chemical genetic growth profiling, strain panel (AID 1159580);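 also: tested at 20 µM; growth read once vehicle control cultures reached saturation at 30 °C; 1 = growth at the plate median or of vehicle wells; lower values mean less growth of the strain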
Conditions: growth OD

Measured: normalized growth

CC(C)=CCc1c2c(c(O)c3c(=O)c(O)c(-c4ccccc4)oc13)C=CC(C)(C)O2
inactive: S. cerevisiae deletion strains, locus YKL009W, strain mrt4, active compounds read low 1.02 | S. cerevisiae deletion strains, locus YKL068W, active compounds read low 0.977 | S. cerevisiae deletion strains, locus YKL085W, strain MDH1 (second series), active compounds read low 0.984 | S. cerevisiae deletion strains, locus YKL085W, strain MDH1, active compounds read low 0.984 | S. cerevisiae deletion strains, locus YKL160W, strain elf1, active compounds read low 0.99 | S. cerevisiae deletion strains, locus YLL026W, active compounds read low 0.94 | S. cerevisiae deletion strains, locus YLL041C, strain sdh2, active compounds read low 0.979 | S. cerevisiae deletion strains, locus YLR102C, strain apc9, active compounds read low 0.93 | S. cerevisiae deletion strains, locus YMR078C, strain ctf18, active compounds read low 0.92 | S. cerevisiae deletion strains, locus YNL250W, strain rad50, active compounds read low 0.951 | S. cerevisiae deletion strains, locus YNL322C, strain KRE1 (second series), active compounds read low 0.943 | S. cerevisiae deletion strains, locus YNR049C, strain mso1, active compounds read low 0.958 | S. cerevisiae deletion strains, locus YOL012C, strain htz1 0.278 | S. cerevisiae deletion strains, locus YOR290C, strain snf2, active compounds read low 0.887 | S. cerevisiae deletion strains, locus YPL240C, strain hsp82, active compounds read low 0.956 | S. cerevisiae deletion strains, locus YPR141C, strain kar3, active compounds read low 0.962
active: S. cerevisiae deletion strains, locus YJL187C, strain SWE1, active compounds read low 0.639 | S. cerevisiae deletion strains, locus YJR043C, strain POL32, active compounds read low 0.496 | S. cerevisiae deletion strains, locus YKL190W, strain CNB1, active compounds read low 0.585 | S. cerevisiae deletion strains, locus YKR001C, strain vps1, active compounds read low 0.816 | S. cerevisiae deletion strains, locus YKR026C, strain gcn3, active compounds read low 0.899 | S. cerevisiae deletion strains, locus YKR091W, strain srl3, active compounds read low 0.831 | S. cerevisiae deletion strains, locus YLL001W, strain dnm1, active compounds read low 0.74 | S. cerevisiae deletion strains, locus YLR027C, strain aat2, active compounds read low 0.86 | S. cerevisiae deletion strains, locus YLR039C, strain RIC1, active compounds read low 0.379 | S. cerevisiae deletion strains, locus YLR058C, strain SHM2, active compounds read low 0.563 | S. cerevisiae deletion strains, locus YLR221C, strain rsa3, active compounds read low 0.835 | S. cerevisiae deletion strains, locus YLR258W, strain gsy2, active compounds read low 0.892 | S. cerevisiae deletion strains, locus YLR262C, strain YPT6 (second series), active compounds read low 0.542 | S. cerevisiae deletion strains, locus YLR268W, strain sec22, active compounds read low 0.633 | S. cerevisiae deletion strains, locus YLR320W, strain mms22, active compounds read low 0.762 | S. cerevisiae deletion strains, locus YLR342W, strain FKS1, active compounds read low 0.514 | S. cerevisiae deletion strains, locus YLR357W, strain rsc2, active compounds read low 0.61 | S. cerevisiae deletion strains, locus YLR370C, strain arc18, active compounds read low 0.754 | S. cerevisiae deletion strains, locus YLR371W, strain rom2, active compounds read low 0.623 | S. cerevisiae deletion strains, locus YLR384C, strain iki3, active compounds read low 0.723 | S. cerevisiae deletion strains, locus YLR418C, strain cdc73, active compounds read low 0.502 | S. cerevisiae deletion strains, locus YML016C, strain PPZ1, active compounds read low 0.484 | S. cerevisiae deletion strains, locus YML032C, strain rad52, active compounds read low 0.861 | S. cerevisiae deletion strains, locus YML120C, strain ndi1, active compounds read low 0.822 | S. cerevisiae deletion strains, locus YML124C, strain tub3, active compounds read low 0.878 | S. cerevisiae deletion strains, locus YMR058W, strain fet3, active compounds read low 0.143 | S. cerevisiae deletion strains, locus YMR125W, strain sto1, active compounds read low 0.872 | S. cerevisiae deletion strains, locus YMR129W, active compounds read low 0.854 | S. cerevisiae deletion strains, locus YMR205C, strain PFK2, active compounds read low 0.51 | S. cerevisiae deletion strains, locus YMR223W, strain ubp8, active compounds read low 0.711 | S. cerevisiae deletion strains, locus YMR231W, strain pep5, active compounds read low 0.533 | S. cerevisiae deletion strains, locus YMR307W, strain GAS1, active compounds read low 0.53 | S. cerevisiae deletion strains, locus YNL067W, strain RPL9B, active compounds read low 0.697 | S. cerevisiae deletion strains, locus YNL071W, strain lat1, active compounds read low 0.898 | S. cerevisiae deletion strains, locus YNL153C, strain GIM3, active compounds read low 0.619 | S. cerevisiae deletion strains, locus YNL209W, strain ssb2, active compounds read low 0.277 | S. cerevisiae deletion strains, locus YNL233W, strain BNI4, active compounds read low 0.548 | S. cerevisiae deletion strains, locus YNL248C, strain rpa49, active compounds read low 0.842 | S. cerevisiae deletion strains, locus YNL271C, strain bni1, active compounds read low 0.886 | S. cerevisiae deletion strains, locus YNL298W, strain CLA4, active compounds read low 0.88 | S. cerevisiae deletion strains, locus YNL307C, strain MCK1, active compounds read low 0.775 | S. cerevisiae deletion strains, locus YNR052C, strain pop2, active compounds read low 0.824 | S. cerevisiae deletion strains, locus YOL006C, strain TOP1, active compounds read low 0.319 | S. cerevisiae deletion strains, locus YOL147C, strain pex11, active compounds read low 0.873 | S. cerevisiae deletion strains, locus YOR001W, strain rrp6, active compounds read low 0.836 | S. cerevisiae deletion strains, locus YOR061W, strain CKA2, active compounds read low 0.528 | S. cerevisiae deletion strains, locus YOR069W, strain VPS5, active compounds read low 0.606 | S. cerevisiae deletion strains, locus YOR070C, strain gyp1, active compounds read low 0.77 | S. cerevisiae deletion strains, locus YOR080W, strain dia2, active compounds read low 0.818 | S. cerevisiae deletion strains, locus YOR083W, strain WHI5, active compounds read low 0.616 | S. cerevisiae deletion strains, locus YOR106W, strain vam3, active compounds read low 0.832 | S. cerevisiae deletion strains, locus YOR136W, strain idh2, active compounds read low 0.84 | S. cerevisiae deletion strains, locus YOR144C, strain elg1, active compounds read low 0.893 | S. cerevisiae deletion strains, locus YOR184W, strain ser1, active compounds read low 0.661 | S. cerevisiae deletion strains, locus YOR265W, strain rbl2, active compounds read low 0.699 | S. cerevisiae deletion strains, locus YOR270C, strain vph1, active compounds read low 0.394 | S. cerevisiae deletion strains, locus YOR316C, strain cot1, active compounds read low 0.865 | S. cerevisiae deletion strains, locus YPL051W, strain arl3, active compounds read low 0.48 | S. cerevisiae deletion strains, locus YPL078C, strain atp4, active compounds read low 0.879 | S. cerevisiae deletion strains, locus YPL106C, strain sse1, active compounds read low 0.83 | S. cerevisiae deletion strains, locus YPL241C, strain CIN2, active compounds read low 0.788 | S. cerevisiae deletion strains, locus YPR119W, strain clb2, active compounds read low 0.914 | S. cerevisiae deletion strains, locus YPR163C, strain tif3, active compounds read low 0.771 | S. cerevisiae deletion strains, locus YPR167C, strain met16, active compounds read low 0.712 | S. cerevisiae deletion strains, strain wtn01, active compounds read low 0.632 | S. cerevisiae strains, strain wild type, active compounds read low 0.346
